# The whole screen tested about 53,000 sequences, of which about 3,700 (7%) were called active. This is one part of a sample in which actives are shown more often than they occur.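 The calls were made as follows: active = gene knockdowns whose robust z-score for IL-1 alpha signal is at least 2 or at most -2, so actives lie on both sides; inactive = the rest.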
# Experiment: Components of the Cytosolic LPS Sensing Pathway: Gene Identification via Genome-wide siRNA Screen
# Details: RAW264.7 macrophages, IL-1a HTRF, actives lie on both sides, screened at 100 nM (by protocol), cells primed 5 h with Pam3CSK4 first
# Excerpt: Non-canonical inflammasome activation by cytosolic LPS is a critical component of the host response to Gram-negative bacterial infection, however we lack a comprehensive understanding of the cellular processes that control this pathway. Here we describe a genome-wide siRNA screen to identify genes regulating the mouse macrophage IL-1 alpha response to cytosolic LPS.
# RAW264.7 cells were maintained in complete DMEM media, comprising DMEM with 4.5 g/L glucose, 10% FBS (Gemini Bio-Products, West Sacramento, CA), 2 mM Glutamine (Lonza) and 20 mM HEPES (Lonza), hereafter complete DMEM.
# The RNAi screen was conducted in 384-well format using the Ambion Silencer Mouse Genome siRNA Library (#4391425), which consists of three unique, nonoverlapping, nonpooled siRNAs for each of 17,000 gene targets. siRNA reagents ([…]) were stamped into 384-well white flat-bottom microplates (Corning, 3570) using a Velocity11 VPrep liquid handling system (Agilent) integrated into a BioCel robotic platform (Agilent) in columns 1-22, leaving columns 23-24 empty for negative (Ambion, Negative control #1) and positive (mouse Casp4) controls, respectively. The median value of each plate's negative control column was used to normalize sample wells, and the positive control was used to assess transfection efficiency and assay performance.
# Lipofectamine RNAiMAX Transfection Reagent ([…]; Invitrogen) was added in […] serum-free, antibiotic-free media to plate wells using a Thermo Scientific Matrix WellMate and Microplate Stacker. Plates were incubated for 45 min at room temperature to allow for the sufficient formation of siRNA-lipid complexes. Cells were seeded at a density of 1x10^4 cells per well in 20 microL media containing 20% (vol/vol) FBS without antibiotics. The final concentration of siRNA in each well was 100 nM. Cells were cultured for 48h at 37 degrees C in 5% CO2 before addition of […] of TLR ligand Pam3CSK4 for 5 hours. The medium was then removed, replaced with […] growth media and cell were transfected with […] of LipidA and TransIT-TKO (Mirus) for 24 hour. At the end of the LipidA treatment, […] of supernatant was transferred to a 384 Greiner Bio-one non-binding low volume plate and […] of IL-1a HTRF reagent (Cisbio, 62MIL1APEH) was added and incubated at room temperature overnight. The plates were read on an EnVision plate reader (PerkinElmer). Cell viability was measured by adding 20ul Cell Titer Glo to the original plate and running a luminescence read on the EnVision. The quantified IL-1a signal for each siRNA gene-targeted well was divided by the median of the negative control wells and multiplied by 100 to achieve a negative control normalized value for each well/siRNA. This normalized value was then used to generate a robust z-score by first taking the log of each value and then by subtracting the median and dividing by the […].
row,Sequence,z-score
1,GGACAUUGACACUUCCCUGTT against P2rx5,-1.85 (inactive)
2,GCUUAUAGAAAACCAGUAATT against Foxd1,0.317 (inactive)
3,GGAAACCUGAUGAUCUUUUTT against Olfr421-ps1,-1.27 (inactive)
4,GUACACCAGUGGAAGCACATT against Sprr2b,-1.91 (inactive)
5,CGGACAGAUACAAUAGCUATT against Zc3h4,-1.53 (inactive)
6,GCAUCACUGGAAAUCUUACTT against Olfr807,-2.31 (active)
7,GCUGAUUCCGUGUCCCAACTT against Gng2,3.42 (active)
8,GCUUUUCCGCUUCUACCGGTT against Nrp,-0.505 (inactive)
9,GCAGUUUUAACUGGCCAUATT against Nr2f2,1.7 (inactive)
10,CCACUUUCAGAAACAUUACTT against A2ml1,-1.01 (inactive)
11,GGUUCUUUUCAGCUCAUUATT against Toporsl,-0.0962 (inactive)
12,GCCCAUAGUAUAAAAUACCTT against Dzip1,1.06 (inactive)
13,CACAGAACAUCAUCUCCCATT against Olfr887,-2.79 (active)
14,GCAAGAUGAGAAGGAUUUUTT against Zfp691,0.591 (inactive)
15,GCGAGAGCUAAAGUAAAAUTT against Egln1,-0.671 (inactive)
16,GGUCCAGAUUGCUUAGAUGTT against Zbtb11os1,-0.398 (inactive)
17,GGAGAUUUCCCGACUUAACTT against Tnip2,1.68 (inactive)
18,GGUUCUUCGAAGCAAUAGCTT against Sphkap,-0.973 (inactive)
19,GGAGAAUUACGGUGCCAACTT against Ncoa3,-0.354 (inactive)
20,GGAUGUGCAAGGAAUCUCATT against Spint1,0.741 (inactive)
21,CGUGGAUAUCAGAAAGCAATT against Cfhr2,-0.487 (inactive)
22,CCCUCUGGAUGGAUCUUCATT against Fbp2,-1.3 (inactive)
23,GCACUAUGGGUGUCAUGGUTT against Mon1a,-3.1 (active)

row,Sequence,z-score
1,CCAACCAGACUUAUUUAAUTT against Zfp37,1.61 (inactive)
2,GGCUCAAAGUUUUCAGAGATT against Kctd14,-0.0155 (inactive)
3,GCUCAAUUUACAAAAGCCCTT against Pik3c2a,-0.961 (inactive)
4,GCUAUGACUUCAACGACUATT against Pcsk4,-0.309 (inactive)
5,CCUAUCUCCCUGUUCGAUATT against Rab36,-1.01 (inactive)
6,CCAAGGCCAUCUCAUUUUCTT against Olfr749,0.511 (inactive)
7,GGAUUACACACCUACGAUCTT against Taf10,-1.63 (inactive)
8,CCAGGAGUCGAGUGAUGGUTT against Rtl1,0.886 (inactive)
9,GGAUUCCAUCUUUGUAUGATT against Cbr4,0.689 (inactive)
10,GGCUUGAAUAUUAAAGUGATT against Arhgef19,-0.505 (inactive)
11,CCCUGGGCAGUUUGCAUGUTT against Dgcr2,0.815 (inactive)
12,GGCAGCUGCUGACUUGAUGTT against Gng2,0.133 (inactive)
13,GGAAAACACACUUUUCUUUTT against Thap2,-0.119 (inactive)
14,GCUAUCUCGGUGUCAACUUTT against Aqp7,-1.26 (inactive)
15,GCCAUGAUGCAUUAUGUAUTT against Haglr,-0.331 (inactive)
16,GGUUUGUGGUGGUAUUUAATT against Man2a2,2.47 (active)
17,CGGCCUACAACUACCCAACTT against Tekt3,1.02 (inactive)
18,GGAAAGAGCAAACAGUUCCTT against Il1f6,-2.09 (active)
19,CCUCUCAGAUUUUCACAUATT against Zfp599,1.36 (inactive)
20,GGACGAUUCUUUUAUUUGATT against Fam78b,-1.22 (inactive)
21,GGUCAUUCGCUUCGAAAAGTT against C1qb,-2.05 (active)
22,GCAUUACUUGAGCAAAACATT against Zfp654,-0.854 (inactive)
23,GGAGGAUUGUCCACAUGGATT against Ccl27a,4.32 (active)

row,Sequence,z-score
1,GGUUUUGCCAAGGACGCAGTT against Ngf,0.124 (inactive)
2,GGAUGAGGUGAACUGAGGGTT against Tmem150b,0.777 (inactive)
3,GCUCCUAUCCACAAUGCUGTT against Radil,-0.0853 (inactive)
4,CCAAAAGAGUUUUACAGGGTT against Lhx9,-0.119 (inactive)
5,GGCCCUAGAUGAGCACAAATT against Kcnh3,2.48 (active)
6,GGACUUAUGGCAUUAGAAUTT against Nup88,-1.17 (inactive)
7,GUGUGAACAGAGGCAGAAATT against Xlr3a,-2.46 (active)
8,GCAUUACACUGUUAAUGUUTT against Gopc,-0.138 (inactive)
9,GGUGGUCCUGGAUCUUUAUTT against Spon2,-0.986 (inactive)
10,CCUGCCAAUCUGUCUAAGUTT against Haus1,-0.121 (inactive)
11,GCAGUUCCCAUAGUUUUCUTT against Il1r2,6.07 (active)
12,GCUAACUGCACUCCGAGAUTT against Asap1,-0.266 (inactive)
13,GGCUGGGAAAAAAAAAGAATT against Ifi205,0.704 (inactive)
14,CCGAAGCCUUGAAAGCAGUTT against Shq1,0.302 (inactive)
15,GGUCUUCAGAUAAUCUUCCTT against Brinp1,1.91 (inactive)
16,GGAUGGGAAGGUGAUUGUCTT against Gnb5,1 (inactive)
17,CGUGAACGUAGAGUUUUCUTT against Fcrl5,3.59 (active)
18,GGAGAUCAUGCUCAAGAACTT against Dgke,0.176 (inactive)
19,CCAUCUACCAUAAACUGUATT against Spata6,0.175 (inactive)
20,GAUGUUUCAGAACAUUCUUTT against Cadps,0.436 (inactive)
21,GCAAGCCAACUGACCAUCATT against Nudt2,0.486 (inactive)
22,GGAAAUGCCAUCGUCAUUUTT against Gpr1,2.66 (active)
